According to ChEMBL document CHEMBL2218924, “A broad activity screen in support of a chemogenomic map for kinase signalling research and drug discovery” (Biochem J, 2013):

Columns and labels:
[1] = biological target: Myosin light chain kinase, smooth muscle (Homo sapiens) (UniProt Q15746); settings: at 1 µM
[2] = biological target: Myosin light chain kinase, smooth muscle (Homo sapiens) (UniProt Q15746); settings: at 10 µM
[3] = biological target: Mitogen-activated protein kinase kinase kinase 9 (Homo sapiens) (UniProt P80192); settings: at 1 µM
[4] = biological target: Mitogen-activated protein kinase kinase kinase 9 (Homo sapiens) (UniProt P80192); settings: at 10 µM
[5] = biological target: Serine/threonine-protein kinase MRCK alpha (Homo sapiens) (UniProt Q5VT25); settings: at 1 µM
[6] = biological target: Serine/threonine-protein kinase MRCK alpha (Homo sapiens) (UniProt Q5VT25); settings: at 10 µM
[7] = biological target: Serine/threonine-protein kinase MRCK beta (Homo sapiens) (UniProt Q9Y5S2); settings: at 1 µM
[8] = biological target: Serine/threonine-protein kinase MRCK beta (Homo sapiens) (UniProt Q9Y5S2); settings: at 10 µM
[9] = biological target: Ribosomal protein S6 kinase alpha-4 (Homo sapiens) (UniProt O75676); settings: at 1 µM
[10] = biological target: Ribosomal protein S6 kinase alpha-4 (Homo sapiens) (UniProt O75676); settings: at 10 µM
[11] = biological target: SRSF protein kinase 3 (Homo sapiens) (UniProt Q9UPE1); settings: at 1 µM
[12] = biological target: SRSF protein kinase 3 (Homo sapiens) (UniProt Q9UPE1); settings: at 10 µM
[13] = biological target: T1, Serine/threonine-protein kinase 4 (Homo sapiens) (UniProt Q13043); settings: at 1 µM
T1 sequence (whole entry): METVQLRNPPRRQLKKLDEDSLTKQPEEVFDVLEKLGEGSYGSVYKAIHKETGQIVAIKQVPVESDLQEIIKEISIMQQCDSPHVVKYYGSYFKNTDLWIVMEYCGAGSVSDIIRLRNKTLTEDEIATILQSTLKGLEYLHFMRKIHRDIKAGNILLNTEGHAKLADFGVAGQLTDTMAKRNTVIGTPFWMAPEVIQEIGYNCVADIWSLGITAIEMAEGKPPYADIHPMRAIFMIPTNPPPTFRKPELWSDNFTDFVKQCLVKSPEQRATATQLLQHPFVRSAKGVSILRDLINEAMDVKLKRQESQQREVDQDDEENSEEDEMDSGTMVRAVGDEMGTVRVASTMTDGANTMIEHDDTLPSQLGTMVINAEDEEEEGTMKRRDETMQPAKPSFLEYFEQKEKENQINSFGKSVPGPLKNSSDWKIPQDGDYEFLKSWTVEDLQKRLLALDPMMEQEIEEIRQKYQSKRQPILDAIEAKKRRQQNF

[14] = biological target: T1, Serine/threonine-protein kinase 4 (Homo sapiens); settings: at 10 µM
[15] = biological target: T2, Serine/threonine-protein kinase 3 (Homo sapiens) (UniProt Q13188); settings: at 1 µM
T2 sequence (whole entry): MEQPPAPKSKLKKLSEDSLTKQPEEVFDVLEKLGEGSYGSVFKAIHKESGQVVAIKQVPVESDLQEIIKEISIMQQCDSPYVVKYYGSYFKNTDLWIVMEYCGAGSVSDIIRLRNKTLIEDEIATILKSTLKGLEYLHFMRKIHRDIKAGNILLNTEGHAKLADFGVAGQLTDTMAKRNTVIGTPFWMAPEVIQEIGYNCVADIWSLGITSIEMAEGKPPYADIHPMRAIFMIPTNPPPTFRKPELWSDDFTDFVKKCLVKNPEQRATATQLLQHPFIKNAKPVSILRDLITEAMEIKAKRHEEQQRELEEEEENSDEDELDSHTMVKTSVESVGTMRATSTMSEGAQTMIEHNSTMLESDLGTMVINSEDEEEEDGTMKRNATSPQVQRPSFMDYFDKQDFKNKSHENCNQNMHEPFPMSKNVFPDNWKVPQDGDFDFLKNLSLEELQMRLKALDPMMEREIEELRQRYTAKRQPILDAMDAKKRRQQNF

[16] = biological target: T2, Serine/threonine-protein kinase 3 (Homo sapiens); settings: at 10 µM
[17] = biological target: Serine/threonine-protein kinase 24 (Homo sapiens) (UniProt Q9Y6E0); settings: at 1 µM
[18] = biological target: Serine/threonine-protein kinase 24 (Homo sapiens) (UniProt Q9Y6E0); settings: at 10 µM
[19] = biological target: Ribosomal protein S6 kinase alpha-5 (Homo sapiens) (UniProt O75582); settings: at 1 µM
[20] = biological target: Ribosomal protein S6 kinase alpha-5 (Homo sapiens) (UniProt O75582); settings: at 10 µM

Myosin light chain kinase, smooth muscle (Homo sapiens), sequence (Q15746 whole entry): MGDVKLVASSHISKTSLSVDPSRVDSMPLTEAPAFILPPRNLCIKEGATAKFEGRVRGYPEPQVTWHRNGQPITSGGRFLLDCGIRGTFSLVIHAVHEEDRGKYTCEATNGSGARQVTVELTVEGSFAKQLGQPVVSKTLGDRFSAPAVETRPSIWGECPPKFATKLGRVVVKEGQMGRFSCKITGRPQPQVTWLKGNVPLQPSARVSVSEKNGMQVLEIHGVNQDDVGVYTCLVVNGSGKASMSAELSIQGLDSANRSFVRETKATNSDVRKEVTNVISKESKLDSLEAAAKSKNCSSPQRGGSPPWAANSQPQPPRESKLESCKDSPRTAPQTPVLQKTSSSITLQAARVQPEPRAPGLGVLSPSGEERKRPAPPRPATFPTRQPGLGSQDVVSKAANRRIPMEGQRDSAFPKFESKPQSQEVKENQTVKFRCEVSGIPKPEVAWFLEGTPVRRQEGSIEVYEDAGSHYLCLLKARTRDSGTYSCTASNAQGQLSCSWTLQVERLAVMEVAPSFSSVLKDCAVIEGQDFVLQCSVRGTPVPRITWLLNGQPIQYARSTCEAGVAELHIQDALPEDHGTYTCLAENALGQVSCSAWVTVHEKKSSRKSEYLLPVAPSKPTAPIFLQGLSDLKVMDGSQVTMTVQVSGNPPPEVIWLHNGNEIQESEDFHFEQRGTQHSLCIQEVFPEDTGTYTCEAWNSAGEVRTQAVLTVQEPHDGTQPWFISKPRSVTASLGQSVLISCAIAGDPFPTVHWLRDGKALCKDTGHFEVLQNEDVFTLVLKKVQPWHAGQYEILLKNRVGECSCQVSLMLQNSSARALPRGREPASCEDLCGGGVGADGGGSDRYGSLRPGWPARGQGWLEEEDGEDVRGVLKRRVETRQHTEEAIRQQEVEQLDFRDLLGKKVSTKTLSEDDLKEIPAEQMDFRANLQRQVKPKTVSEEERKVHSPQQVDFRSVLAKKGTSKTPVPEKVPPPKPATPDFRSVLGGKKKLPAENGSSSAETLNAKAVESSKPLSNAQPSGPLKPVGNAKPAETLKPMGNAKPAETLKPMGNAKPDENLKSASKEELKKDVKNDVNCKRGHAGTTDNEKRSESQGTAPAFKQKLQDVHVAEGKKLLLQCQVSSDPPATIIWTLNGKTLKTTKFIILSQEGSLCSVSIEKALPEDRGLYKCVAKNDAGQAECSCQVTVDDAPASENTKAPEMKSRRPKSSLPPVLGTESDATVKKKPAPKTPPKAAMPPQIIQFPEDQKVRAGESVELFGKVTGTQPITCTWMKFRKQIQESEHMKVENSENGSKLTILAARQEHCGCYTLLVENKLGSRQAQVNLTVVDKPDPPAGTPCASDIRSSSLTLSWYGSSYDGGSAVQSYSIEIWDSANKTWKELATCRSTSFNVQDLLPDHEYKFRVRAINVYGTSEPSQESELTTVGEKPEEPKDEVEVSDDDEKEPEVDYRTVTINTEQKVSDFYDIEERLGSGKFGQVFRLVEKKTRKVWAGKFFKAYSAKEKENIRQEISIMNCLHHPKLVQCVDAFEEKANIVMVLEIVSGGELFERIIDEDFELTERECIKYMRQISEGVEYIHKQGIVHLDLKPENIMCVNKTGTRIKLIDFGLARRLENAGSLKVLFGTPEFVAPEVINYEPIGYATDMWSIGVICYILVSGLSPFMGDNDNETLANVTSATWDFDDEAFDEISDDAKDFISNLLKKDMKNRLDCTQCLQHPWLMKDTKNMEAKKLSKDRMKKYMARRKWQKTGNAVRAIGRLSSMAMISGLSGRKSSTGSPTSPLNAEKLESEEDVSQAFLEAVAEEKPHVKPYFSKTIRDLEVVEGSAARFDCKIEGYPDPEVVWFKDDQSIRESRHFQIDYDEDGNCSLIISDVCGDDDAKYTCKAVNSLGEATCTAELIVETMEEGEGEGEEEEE
Serine/threonine-protein kinase 24 (Homo sapiens), sequence (Q9Y6E0 whole entry, looked up): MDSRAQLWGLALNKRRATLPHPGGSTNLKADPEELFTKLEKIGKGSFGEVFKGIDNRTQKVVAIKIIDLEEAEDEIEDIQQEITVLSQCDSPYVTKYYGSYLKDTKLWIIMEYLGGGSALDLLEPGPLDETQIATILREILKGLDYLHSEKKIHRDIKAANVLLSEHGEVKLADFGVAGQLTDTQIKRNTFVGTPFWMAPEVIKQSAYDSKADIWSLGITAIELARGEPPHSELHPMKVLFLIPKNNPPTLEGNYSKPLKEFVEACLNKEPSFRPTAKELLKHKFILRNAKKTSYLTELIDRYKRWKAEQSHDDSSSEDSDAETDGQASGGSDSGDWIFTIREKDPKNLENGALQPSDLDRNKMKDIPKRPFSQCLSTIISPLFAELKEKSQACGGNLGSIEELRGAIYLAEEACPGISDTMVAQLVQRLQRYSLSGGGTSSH
Serine/threonine-protein kinase MRCK alpha (Homo sapiens), sequence (Q5VT25 whole entry): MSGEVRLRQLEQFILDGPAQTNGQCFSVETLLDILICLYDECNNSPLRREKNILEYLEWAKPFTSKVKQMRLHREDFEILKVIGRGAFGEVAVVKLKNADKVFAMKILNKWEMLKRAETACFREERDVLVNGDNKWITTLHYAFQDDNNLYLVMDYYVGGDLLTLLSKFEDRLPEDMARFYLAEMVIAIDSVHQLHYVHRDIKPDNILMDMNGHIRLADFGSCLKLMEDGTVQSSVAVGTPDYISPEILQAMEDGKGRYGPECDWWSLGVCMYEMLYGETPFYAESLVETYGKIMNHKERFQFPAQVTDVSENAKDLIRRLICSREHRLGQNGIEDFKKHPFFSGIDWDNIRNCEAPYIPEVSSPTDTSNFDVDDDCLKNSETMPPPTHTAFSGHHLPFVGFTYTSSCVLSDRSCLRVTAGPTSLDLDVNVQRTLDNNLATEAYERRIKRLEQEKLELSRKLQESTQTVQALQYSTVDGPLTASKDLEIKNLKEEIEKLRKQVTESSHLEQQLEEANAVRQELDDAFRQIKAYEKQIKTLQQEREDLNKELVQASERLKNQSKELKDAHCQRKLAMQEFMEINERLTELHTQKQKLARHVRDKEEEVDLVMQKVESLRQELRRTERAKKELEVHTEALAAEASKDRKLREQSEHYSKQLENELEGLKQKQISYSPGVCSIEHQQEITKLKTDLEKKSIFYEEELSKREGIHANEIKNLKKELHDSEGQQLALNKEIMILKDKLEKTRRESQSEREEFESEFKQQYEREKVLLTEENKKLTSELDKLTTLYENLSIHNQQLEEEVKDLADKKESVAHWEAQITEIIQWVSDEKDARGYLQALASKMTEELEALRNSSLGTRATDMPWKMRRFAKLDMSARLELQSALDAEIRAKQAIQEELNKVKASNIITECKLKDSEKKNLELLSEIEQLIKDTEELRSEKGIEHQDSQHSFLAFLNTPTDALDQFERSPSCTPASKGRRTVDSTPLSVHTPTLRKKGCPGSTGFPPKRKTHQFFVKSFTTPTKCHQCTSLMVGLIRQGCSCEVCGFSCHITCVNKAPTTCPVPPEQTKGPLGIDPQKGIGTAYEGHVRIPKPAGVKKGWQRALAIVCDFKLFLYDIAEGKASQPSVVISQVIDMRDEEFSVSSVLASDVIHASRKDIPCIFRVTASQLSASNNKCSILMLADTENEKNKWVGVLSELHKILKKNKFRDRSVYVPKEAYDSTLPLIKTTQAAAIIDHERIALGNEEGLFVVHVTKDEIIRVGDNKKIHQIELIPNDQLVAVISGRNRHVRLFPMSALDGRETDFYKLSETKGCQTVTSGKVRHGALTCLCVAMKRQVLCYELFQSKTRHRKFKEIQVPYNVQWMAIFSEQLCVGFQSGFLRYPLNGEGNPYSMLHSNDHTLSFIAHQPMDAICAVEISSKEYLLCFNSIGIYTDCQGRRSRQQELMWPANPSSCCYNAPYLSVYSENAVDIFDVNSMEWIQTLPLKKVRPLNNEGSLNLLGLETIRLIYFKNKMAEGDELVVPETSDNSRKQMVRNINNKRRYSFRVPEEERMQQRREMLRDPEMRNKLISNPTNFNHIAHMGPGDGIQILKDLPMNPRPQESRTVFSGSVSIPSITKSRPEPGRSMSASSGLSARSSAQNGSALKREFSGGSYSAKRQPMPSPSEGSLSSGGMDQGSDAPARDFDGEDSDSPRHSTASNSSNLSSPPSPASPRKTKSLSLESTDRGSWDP
Ribosomal protein S6 kinase alpha-5 (Homo sapiens), sequence (O75582 whole entry, looked up): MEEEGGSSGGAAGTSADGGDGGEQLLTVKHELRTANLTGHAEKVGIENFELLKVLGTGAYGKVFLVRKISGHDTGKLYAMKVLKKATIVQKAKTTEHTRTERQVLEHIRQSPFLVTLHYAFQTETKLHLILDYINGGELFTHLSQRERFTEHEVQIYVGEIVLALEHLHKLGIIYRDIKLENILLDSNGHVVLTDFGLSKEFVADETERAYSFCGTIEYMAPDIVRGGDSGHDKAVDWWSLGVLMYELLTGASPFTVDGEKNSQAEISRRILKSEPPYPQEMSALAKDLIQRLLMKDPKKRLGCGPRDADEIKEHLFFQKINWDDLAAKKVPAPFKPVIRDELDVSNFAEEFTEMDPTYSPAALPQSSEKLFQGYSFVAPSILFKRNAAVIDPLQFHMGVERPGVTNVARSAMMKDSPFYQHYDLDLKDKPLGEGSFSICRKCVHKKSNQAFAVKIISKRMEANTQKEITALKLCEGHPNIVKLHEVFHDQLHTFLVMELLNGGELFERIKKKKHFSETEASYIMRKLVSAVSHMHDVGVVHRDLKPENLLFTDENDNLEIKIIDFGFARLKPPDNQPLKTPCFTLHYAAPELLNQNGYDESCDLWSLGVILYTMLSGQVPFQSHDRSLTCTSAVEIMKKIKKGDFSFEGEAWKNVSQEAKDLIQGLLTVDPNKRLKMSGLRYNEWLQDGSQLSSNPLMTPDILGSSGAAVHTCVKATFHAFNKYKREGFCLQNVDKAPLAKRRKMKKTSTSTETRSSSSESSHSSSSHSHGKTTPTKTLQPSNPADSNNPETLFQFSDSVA

SMILES	residual activity [1]	residual activity [2]	residual activity [3]	residual activity [4]	residual activity [5]	residual activity [6]	residual activity [7]	residual activity [8]	residual activity [9]	residual activity [10]	residual activity [11]	residual activity [12]	residual activity [13]	residual activity [14]	residual activity [15]	residual activity [16]	residual activity [17]	residual activity [18]	residual activity [19]	residual activity [20]
COc1cc2ncnc(Nc3ccc(OCc4ccccc4)cc3)c2cc1OC	84%	90%	81%	56%	121%	117%	95%	95%	99%	101%	122%	89%	95%	104%	111%	81%	70%	90%		
C[S+]([O-])c1ccc(-c2nc(-c3ccc(F)cc3)c(-c3ccncc3)[nH]2)cc1 (centres undefined)	118%	89%	101%		106%	119%	113%	110%	102%	81%	102%	101%	111%	109%	104%	93%	115%	102%	97%	98%
COc1ccc2c(c[n+](C)c3c4cc5c(cc4ccc23)OCO5)c1OC	78%			81%	85%	84%	90%	81%		94%	110%	66%	92%	98%		94%	73%	73%		
O=C1Nc2ccc3ncsc3c2/C1=C/c1c[nH]cn1	25%	11%	9%	2%	104%	90%	75%	49%	20%	6%	98%	68%	1%	3%	2%	1%	3%	0%	43%	7%
CC(C)[C@H](CO)Nc1nc(Nc2cccc(Cl)c2)c2ncn(C(C)C)c2n1		46%	10%	1%			98%	88%	95%	62%	73%	17%	63%	30%			58%	20%		
O=[N+]([O-])/C=C/c1ccc2c(c1)OCO2	89%	82%	100%	111%	106%	100%	83%	89%	90%	101%	120%	93%	101%		104%	91%	77%	75%	125%	110%
CC(C)(C)c1cc(C=C(C#N)C#N)cc(Br)c1O			104%	97%	108%		115%				105%		104%	119%				100%	122%	97%
c1cc(-c2cnn3cc(-c4ccc(OCCN5CCCCC5)cc4)cnc23)ccn1		71%	78%	17%	121%	118%	106%		103%	70%									121%	60%
CCn1cnc2c(Nc3cccc(Cl)c3)nc(N[C@@H]3CCCC[C@@H]3N)nc21	94%	46%	16%	2%			94%	78%	79%	60%	95%	71%	64%	47%		70%	78%	59%		
O=C1NC(=O)c2c1c1c3ccccc3n3c1c1c2c2ccccc2n1C1CCC3O1	90%	65%	1%	2%					56%	64%	99%	96%	19%	-1%	10%	12%	80%	65%	41%	33%
CCc1nc(-c2ccc(OC)cc2)[nH]c1-c1ccncc1					115%	114%					123%	103%		111%					108%	112%
O=c1[nH]c2ccccc2n1C1CCN(Cc2ccc(-c3nc4cc5[nH]cnc5cc4nc3-c3ccccc3)cc2)CC1	76%	4%	98%	100%	122%	128%	96%	82%	106%	96%	112%	91%	102%	80%	106%	80%	72%	80%	132%	106%
CN[C@@H]1C[C@H]2O[C@@](C)([C@@H]1OC)n1c3ccccc3c3c4c(c5c6ccccc6n2c5c31)C(=O)NC4	0%	1%	0%	1%					1%	-1%		40%								
O=C1c2ccccc2-c2nc3nnnn3nc21	79%	104%	103%	102%	107%	100%	116%		108%	108%	107%	83%	108%	110%					145%	
N/C(=N\[N+](=O)[O-])N/N=C\c1ccc(-c2cccc([N+](=O)[O-])c2)o1									97%	84%							98%	79%		
COC(=O)[C@@]1(O)C[C@H]2O[C@]1(C)n1c3ccccc3c3c4c(c5c6ccccc6n2c5c31)C(=O)NC4	1%	2%	1%	0%	71%	23%	33%	5%	-1%	0%	11%	2%	5%	1%	2%	1%	14%	0%	5%	0%
COc1ccc2c(c1)/C(=C/c1cnc[nH]1)C(=O)N2			25%	4%	129%	100%			63%	19%					16%	3%				
COc1cc(OC)c(/C=C2\C(=O)Nc3ccccc32)c(OC)c1	88%	77%	92%	65%			83%	84%	96%	94%	101%		108%	105%	102%	91%	80%	76%		
